# Laboratory results published in article PMC10313818.
# What was measured:
# Test in all cases: cross-linking mass spectrometry
# Details in all cases: not determined
# ACACA = ACACA (UniProt Q13085)
# COX7C = COX7C (UniProt P15954)
# HSDL2 = HSDL2 (UniProt Q6YN16)
# IDH3G = IDH3G (UniProt P51553)
# ADCK1 = ADCK1 (UniProt Q86TW2)
# ALDH3A2 = ALDH3A2 (UniProt P51648)
# APOO = APOO (UniProt Q9BUR5)
# ATP5PF = ATP5PF (UniProt P18859)
# COQ3 = COQ3 (UniProt Q9NZJ6)
# GUF1 = GUF1 (UniProt Q8N442)
# HADHA = HADHA (UniProt P40939)
# HADHA, sequence (P40939 whole entry): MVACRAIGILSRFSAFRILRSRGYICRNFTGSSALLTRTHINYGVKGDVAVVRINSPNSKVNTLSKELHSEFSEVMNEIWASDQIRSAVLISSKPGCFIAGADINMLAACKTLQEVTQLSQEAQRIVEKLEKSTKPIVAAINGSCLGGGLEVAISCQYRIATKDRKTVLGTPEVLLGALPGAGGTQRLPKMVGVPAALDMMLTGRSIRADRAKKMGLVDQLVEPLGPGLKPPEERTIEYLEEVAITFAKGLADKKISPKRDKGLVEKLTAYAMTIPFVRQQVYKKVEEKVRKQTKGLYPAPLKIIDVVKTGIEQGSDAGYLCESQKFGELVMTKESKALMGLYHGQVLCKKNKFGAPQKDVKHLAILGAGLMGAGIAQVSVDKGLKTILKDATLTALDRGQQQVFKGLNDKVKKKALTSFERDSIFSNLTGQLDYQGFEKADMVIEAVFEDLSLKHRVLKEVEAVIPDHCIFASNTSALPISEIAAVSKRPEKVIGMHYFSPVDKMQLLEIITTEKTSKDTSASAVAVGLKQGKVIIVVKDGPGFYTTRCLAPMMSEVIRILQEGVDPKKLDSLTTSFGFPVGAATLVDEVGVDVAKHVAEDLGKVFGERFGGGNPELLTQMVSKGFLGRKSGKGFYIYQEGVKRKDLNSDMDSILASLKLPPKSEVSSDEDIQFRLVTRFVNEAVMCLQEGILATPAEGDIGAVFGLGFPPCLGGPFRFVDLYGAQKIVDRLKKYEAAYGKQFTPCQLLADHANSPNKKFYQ
# MTRF1L = MTRF1L (UniProt Q9UGC7)
# NOCT = NOCT (UniProt Q9UK39)
# OGDH = OGDH (UniProt Q02218)
# OGDHL = OGDHL (UniProt Q9ULD0)
# OGDHL, sequence (Q9ULD0 whole entry): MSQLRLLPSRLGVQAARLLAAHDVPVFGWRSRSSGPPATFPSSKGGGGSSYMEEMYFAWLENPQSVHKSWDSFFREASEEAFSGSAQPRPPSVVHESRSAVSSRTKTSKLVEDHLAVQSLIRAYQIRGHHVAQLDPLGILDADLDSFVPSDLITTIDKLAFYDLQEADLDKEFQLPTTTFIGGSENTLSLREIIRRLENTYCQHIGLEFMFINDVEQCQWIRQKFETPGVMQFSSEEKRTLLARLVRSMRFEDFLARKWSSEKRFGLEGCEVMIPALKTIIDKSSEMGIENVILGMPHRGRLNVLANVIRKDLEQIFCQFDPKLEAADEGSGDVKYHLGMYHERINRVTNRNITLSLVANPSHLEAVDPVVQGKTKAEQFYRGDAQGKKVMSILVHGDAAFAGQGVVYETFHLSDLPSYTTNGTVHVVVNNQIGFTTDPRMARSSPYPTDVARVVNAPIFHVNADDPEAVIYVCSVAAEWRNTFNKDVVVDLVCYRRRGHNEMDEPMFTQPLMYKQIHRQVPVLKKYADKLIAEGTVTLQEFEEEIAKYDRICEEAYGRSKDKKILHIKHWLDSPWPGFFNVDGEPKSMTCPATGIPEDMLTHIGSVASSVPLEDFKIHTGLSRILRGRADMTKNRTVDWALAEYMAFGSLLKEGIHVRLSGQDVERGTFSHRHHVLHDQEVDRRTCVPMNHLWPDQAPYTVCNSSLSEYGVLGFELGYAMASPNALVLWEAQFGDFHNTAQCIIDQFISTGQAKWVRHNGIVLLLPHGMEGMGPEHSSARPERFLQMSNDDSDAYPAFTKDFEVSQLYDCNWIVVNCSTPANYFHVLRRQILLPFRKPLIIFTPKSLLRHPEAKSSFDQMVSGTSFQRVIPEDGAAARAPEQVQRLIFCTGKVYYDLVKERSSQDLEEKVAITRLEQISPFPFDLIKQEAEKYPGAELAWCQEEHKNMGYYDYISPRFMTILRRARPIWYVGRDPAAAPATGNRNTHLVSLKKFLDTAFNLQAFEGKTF
# PDSS1 = PDSS1 (UniProt Q5T2R2)
# PHB2 = PHB2 (UniProt Q99623)
# PHB2, sequence (Q99623 whole entry): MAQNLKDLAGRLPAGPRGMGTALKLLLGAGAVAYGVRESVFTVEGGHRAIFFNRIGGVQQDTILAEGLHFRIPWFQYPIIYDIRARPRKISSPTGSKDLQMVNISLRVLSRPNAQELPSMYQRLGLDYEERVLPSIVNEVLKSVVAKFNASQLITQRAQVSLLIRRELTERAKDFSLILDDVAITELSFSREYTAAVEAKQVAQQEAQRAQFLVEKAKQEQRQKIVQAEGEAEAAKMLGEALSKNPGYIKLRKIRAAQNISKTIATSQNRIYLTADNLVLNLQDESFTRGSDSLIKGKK
# PMPCA = PMPCA (UniProt Q10713)
# PRDX6 = PRDX6 (UniProt P30041)
# RMND1 = RMND1 (UniProt Q9NWS8)
# SAMM50 = SAMM50 (UniProt Q9Y512)
# SDHA = SDHA (UniProt P31040)
# SIRT3 = SIRT3 (UniProt Q9NTG7)
# SLC25A19 = SLC25A19 (UniProt Q9HC21)
# SPRYD4 = SPRYD4 (UniProt Q8WW59)
# TBRG4 = TBRG4 (UniProt Q969Z0)
# TBRG4, sequence (Q969Z0 whole entry): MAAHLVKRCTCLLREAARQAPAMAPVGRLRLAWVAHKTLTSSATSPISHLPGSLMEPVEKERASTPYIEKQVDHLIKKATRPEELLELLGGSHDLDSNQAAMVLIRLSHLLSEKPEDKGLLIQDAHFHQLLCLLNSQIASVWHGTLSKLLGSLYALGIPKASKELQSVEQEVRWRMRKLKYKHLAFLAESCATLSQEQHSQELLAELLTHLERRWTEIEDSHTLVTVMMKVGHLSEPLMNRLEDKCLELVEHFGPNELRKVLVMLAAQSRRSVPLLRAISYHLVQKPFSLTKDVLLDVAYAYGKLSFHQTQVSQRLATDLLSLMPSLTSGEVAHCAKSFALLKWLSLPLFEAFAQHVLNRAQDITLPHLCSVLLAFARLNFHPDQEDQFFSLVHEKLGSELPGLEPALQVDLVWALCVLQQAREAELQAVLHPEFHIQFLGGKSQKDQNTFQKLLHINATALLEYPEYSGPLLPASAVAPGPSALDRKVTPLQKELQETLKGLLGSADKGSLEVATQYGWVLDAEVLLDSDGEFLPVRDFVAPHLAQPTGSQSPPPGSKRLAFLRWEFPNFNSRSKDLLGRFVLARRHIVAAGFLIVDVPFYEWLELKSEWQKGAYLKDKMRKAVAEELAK
# TUFM = TUFM (UniProt P49411)
# ALDH3A2, sequence (P51648 whole entry): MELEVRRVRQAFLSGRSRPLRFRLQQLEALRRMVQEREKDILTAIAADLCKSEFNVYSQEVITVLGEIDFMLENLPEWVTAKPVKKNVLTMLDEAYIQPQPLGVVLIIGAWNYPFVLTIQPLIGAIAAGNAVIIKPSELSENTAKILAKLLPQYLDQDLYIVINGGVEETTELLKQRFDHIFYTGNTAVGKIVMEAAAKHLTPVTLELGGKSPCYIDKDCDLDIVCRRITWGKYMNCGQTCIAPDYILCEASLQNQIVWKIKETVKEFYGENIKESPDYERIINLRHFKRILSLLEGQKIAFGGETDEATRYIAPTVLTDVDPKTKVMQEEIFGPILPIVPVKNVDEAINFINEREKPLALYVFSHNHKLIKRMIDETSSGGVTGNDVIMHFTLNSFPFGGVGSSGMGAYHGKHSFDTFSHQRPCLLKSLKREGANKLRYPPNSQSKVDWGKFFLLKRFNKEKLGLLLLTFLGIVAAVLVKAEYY
# NDUFC1, O43677, sequence (O43677 whole entry): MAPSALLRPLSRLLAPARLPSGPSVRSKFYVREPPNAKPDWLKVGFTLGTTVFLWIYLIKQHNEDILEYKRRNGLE
# ALDH4A1, P30038, sequence (P30038 whole entry): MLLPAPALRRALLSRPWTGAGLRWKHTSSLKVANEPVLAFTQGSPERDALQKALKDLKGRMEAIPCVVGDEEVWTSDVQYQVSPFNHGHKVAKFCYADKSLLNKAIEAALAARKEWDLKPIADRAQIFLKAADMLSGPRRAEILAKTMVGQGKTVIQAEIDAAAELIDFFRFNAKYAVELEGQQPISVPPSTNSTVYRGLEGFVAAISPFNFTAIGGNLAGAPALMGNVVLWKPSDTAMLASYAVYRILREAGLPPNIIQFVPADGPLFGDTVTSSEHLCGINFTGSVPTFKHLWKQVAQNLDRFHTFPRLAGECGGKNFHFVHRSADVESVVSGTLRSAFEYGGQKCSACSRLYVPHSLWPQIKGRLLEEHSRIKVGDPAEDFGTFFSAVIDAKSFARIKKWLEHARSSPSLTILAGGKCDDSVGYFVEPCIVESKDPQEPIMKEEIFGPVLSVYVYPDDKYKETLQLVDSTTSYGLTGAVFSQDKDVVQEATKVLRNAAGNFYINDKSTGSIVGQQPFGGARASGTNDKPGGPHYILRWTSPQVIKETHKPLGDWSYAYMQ
# ATP5PD, O75947, sequence (O75947 whole entry): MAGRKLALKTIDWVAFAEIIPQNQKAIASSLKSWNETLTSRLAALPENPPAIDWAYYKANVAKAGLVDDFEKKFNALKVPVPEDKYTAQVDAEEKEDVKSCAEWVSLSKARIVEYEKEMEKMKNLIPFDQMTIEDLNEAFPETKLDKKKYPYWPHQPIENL
# COQ3, sequence (Q9NZJ6 whole entry): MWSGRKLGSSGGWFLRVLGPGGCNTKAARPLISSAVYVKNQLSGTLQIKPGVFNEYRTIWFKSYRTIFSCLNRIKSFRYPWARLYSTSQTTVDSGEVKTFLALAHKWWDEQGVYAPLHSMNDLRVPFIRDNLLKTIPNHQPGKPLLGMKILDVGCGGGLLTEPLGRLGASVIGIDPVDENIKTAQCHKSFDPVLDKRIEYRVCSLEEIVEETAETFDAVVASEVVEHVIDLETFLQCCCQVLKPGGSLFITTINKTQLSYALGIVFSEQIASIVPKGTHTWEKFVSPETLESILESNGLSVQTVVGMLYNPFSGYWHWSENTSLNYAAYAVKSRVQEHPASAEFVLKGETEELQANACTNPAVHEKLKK
# VDAC1, P21796, sequence (P21796 whole entry): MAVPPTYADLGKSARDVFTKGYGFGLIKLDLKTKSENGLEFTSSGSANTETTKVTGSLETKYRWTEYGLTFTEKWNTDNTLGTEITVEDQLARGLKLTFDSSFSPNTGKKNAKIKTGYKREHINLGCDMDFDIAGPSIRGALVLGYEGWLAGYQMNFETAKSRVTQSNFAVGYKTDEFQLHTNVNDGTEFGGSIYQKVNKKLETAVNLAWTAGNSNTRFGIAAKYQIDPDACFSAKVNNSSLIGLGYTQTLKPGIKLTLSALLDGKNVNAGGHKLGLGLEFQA
# BPHL, Q86WA6, sequence (Q86WA6 whole entry): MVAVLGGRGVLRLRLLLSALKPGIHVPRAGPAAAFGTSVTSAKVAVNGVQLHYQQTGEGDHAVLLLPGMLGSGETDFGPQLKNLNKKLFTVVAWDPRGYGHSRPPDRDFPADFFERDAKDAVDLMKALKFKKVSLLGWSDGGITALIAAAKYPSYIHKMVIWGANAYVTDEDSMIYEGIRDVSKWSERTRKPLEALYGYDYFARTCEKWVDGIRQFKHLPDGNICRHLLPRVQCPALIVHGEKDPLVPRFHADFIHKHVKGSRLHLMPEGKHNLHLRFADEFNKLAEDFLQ
substance,measurement,setting,value
"HSPD1, P10809",cross-linked residues,ACACA,K58 - K2167
same,cross-linked residues,COX7C,K58 - K34
same,cross-linked residues,HSDL2,K418 - K304
same,cross-linked residues,IDH3G,K31 - K214
"NDUFC1, O43677",cross-linked residues,ADCK1,K28 - K325
"HADHA, P40939",cross-linked residues,ALDH3A2,K254 - M1
"GUF1, Q8N442",cross-linked residues,APOO,K351 - K27
"ATP5PD, O75947",cross-linked residues,ATP5PF,K63 - K79
"DHX30, Q7L2E3",cross-linked residues,COQ3,K303 - K196
"ACADM, P11310",cross-linked residues,GUF1,K144 - K664
"BCL2, P10415",cross-linked residues,HADHA,M1 - K254
"TOMM20, Q15388",cross-linked residues,MTRF1L,K56 - K74
"ALDH4A1, P30038",cross-linked residues,NOCT,K93 - M1
"VDAC1, P21796",cross-linked residues,OGDH,K61 - K999
"PDHA1, P08559",cross-linked residues,OGDHL,K40 - K525
"NDUFV3, P56181",cross-linked residues,PDSS1,M1 - K91
"PHB1, P35232",cross-linked residues,PHB2,K202 - K216
"PMPCB, O75439",cross-linked residues,PMPCA,K148 - K64
"COX5B, P10606",cross-linked residues,PRDX6,K57 - K63
"BCKDHB, P21953",cross-linked residues,RMND1,K381 - K145
"VDAC2, P45880",cross-linked residues,SAMM50,K74 - G2
"SNAP29, O95721",cross-linked residues,SDHA,K124 - K517
"MACROD1, Q9BQ69",cross-linked residues,SIRT3,K99 - K399
"BPHL, Q86WA6",cross-linked residues,SLC25A19,V2 - V2
"ATP5F1D, P30049",cross-linked residues,SPRYD4,K136 - K33
"ACSM4, P0C7M7",cross-linked residues,TBRG4,K542 - K576
"ACACB, O00763",cross-linked residues,TUFM,K1705 - K259
